# Unmarked numbers belong to inactive results.
# Legend:
# Experiment in all cases: log2 ratio of Biotin-Ahx-Ub-VS probe labelling (fragment/DMSO); higher = less target engagement (more negative = stronger competition), active = hit call of the paper (q ≤ 0.05, log2 ratio ≤ -1)
# Conditions in all cases: compound concentration: 200 uM; treatment time: 3 h
# OTUD6B = molecular target: T1, OTUD6B (UniProt Q8N6M0)
# T1 sequence (whole entry): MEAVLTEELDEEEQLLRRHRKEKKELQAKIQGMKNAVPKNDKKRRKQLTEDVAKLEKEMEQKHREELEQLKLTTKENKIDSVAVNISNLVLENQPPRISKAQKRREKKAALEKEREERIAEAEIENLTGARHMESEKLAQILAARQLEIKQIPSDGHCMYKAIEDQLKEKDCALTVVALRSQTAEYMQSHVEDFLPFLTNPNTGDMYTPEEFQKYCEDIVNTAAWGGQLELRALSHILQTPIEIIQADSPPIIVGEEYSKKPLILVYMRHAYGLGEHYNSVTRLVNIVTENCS
# How it was run: (§1)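 HEK293T lysate (495 µg per sample, in Tris/CHAPS/IGEPAL buffer with protease inhibitors) was exposed in triplicate for 3 h to fragment at 200 µM or to vehicle, then to Biotin-Ahx-Ub-VS at 0.5 µM final for 1 h. Labelled DUBs were enriched on NeutrAvidin, digested with LysC and trypsin, and analysed by diaPASEF LC-MS/MS. Spectronaut label-free quantities were normalised to the global median, and values are average log2 ratios of fragment over vehicle from an unpaired t-test. Only proteins with ≥2 unique peptides were used.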
# OTUD7B = molecular target: T2, OTUD7B (UniProt Q6GQQ9)
# T2 sequence (whole entry): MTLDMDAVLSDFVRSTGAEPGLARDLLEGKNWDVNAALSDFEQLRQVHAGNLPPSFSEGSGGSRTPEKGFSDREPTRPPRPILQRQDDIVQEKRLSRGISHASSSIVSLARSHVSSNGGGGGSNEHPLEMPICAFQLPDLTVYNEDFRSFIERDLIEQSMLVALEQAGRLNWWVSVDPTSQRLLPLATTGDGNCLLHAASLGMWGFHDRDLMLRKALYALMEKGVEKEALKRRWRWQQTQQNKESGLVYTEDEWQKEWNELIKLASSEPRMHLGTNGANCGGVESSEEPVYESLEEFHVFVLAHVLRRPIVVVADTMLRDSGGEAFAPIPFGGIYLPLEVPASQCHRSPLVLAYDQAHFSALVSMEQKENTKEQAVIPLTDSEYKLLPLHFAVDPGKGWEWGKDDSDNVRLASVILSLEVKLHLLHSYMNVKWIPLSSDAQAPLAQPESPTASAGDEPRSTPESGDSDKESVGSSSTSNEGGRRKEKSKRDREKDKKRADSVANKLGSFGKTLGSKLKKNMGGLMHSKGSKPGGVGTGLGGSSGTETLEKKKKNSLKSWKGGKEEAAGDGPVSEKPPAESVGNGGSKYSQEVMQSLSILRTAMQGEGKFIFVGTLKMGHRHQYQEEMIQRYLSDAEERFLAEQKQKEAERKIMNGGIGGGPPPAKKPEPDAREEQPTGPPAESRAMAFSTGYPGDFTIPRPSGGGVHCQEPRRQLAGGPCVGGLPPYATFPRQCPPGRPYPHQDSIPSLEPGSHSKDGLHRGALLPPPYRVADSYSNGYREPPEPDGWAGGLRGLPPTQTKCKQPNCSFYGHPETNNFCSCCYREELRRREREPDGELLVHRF
# How it was run: as §1
# PRPF8 = PRPF8 (UniProt Q6P2Q9)
# How it was run: as §1
# PSMD7 = molecular target: T3, PSMD7 (UniProt P51665)
# T3 sequence (whole entry): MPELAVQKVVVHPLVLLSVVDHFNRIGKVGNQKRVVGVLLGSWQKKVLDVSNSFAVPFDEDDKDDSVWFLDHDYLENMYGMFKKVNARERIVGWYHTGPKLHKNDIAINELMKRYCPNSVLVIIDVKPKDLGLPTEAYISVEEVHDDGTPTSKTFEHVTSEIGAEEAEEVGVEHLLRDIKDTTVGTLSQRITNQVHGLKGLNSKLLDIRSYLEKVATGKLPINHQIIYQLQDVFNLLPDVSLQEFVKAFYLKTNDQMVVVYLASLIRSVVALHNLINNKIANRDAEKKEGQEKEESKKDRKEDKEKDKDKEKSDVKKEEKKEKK
# How it was run: as §1
# UCHL1 = UCHL1 (UniProt P09936)
# Chain of UCHL1 (P09936 whole entry, looked up): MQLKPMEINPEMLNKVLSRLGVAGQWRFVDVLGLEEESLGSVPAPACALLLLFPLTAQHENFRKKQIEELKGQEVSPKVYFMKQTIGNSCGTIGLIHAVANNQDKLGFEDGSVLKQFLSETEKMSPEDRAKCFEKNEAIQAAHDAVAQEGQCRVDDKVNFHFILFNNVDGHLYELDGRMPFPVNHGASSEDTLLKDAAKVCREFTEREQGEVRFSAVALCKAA
# How it was run: as §1
# UCHL3 = molecular target: T4, UCHL3 (UniProt P15374)
# T4 sequence (whole entry): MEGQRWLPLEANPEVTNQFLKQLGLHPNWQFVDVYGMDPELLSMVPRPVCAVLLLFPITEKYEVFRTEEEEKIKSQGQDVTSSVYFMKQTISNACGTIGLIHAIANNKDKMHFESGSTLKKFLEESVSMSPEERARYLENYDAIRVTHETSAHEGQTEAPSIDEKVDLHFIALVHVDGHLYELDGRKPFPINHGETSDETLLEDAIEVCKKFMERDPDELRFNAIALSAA
# How it was run: as §1
# UCHL5 = molecular target: T5, UCHL5 (UniProt Q9Y5K5)
# T5 sequence (whole entry): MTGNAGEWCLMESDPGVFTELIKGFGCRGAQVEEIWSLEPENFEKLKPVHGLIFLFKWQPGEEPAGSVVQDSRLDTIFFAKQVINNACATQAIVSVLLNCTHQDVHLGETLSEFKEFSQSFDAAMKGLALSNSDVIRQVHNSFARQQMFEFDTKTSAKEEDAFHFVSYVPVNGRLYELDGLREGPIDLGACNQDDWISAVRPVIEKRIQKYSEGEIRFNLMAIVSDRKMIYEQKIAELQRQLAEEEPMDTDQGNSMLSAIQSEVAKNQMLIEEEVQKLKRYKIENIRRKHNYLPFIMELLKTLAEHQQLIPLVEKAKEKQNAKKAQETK
# How it was run: as §1
# USP10 = USP10 (UniProt Q14694)
# Chain of USP10 (Q14694 whole entry): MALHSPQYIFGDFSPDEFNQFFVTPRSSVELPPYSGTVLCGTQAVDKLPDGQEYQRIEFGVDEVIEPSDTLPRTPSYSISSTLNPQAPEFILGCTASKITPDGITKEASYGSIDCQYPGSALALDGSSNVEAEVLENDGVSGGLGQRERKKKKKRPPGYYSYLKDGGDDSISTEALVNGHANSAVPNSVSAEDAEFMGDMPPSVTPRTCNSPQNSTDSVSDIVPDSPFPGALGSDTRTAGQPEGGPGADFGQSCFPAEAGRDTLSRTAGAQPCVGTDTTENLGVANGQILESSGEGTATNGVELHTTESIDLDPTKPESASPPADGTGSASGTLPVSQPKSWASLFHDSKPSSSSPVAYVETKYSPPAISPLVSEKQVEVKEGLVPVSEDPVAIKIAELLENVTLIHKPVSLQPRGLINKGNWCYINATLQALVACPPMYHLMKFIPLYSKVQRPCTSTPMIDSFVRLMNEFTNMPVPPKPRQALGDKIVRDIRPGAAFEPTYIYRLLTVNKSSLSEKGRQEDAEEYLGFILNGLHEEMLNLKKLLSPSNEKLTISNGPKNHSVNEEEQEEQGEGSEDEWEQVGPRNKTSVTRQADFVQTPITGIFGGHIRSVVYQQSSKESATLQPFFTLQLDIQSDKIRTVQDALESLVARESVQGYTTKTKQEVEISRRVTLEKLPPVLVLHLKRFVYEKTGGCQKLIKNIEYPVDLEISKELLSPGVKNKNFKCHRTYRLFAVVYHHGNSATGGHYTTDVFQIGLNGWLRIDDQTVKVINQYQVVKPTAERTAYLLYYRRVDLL
# How it was run: as §1
# USP15 = molecular target: T6, USP15 (UniProt Q9Y4E8)
# T6 sequence (whole entry): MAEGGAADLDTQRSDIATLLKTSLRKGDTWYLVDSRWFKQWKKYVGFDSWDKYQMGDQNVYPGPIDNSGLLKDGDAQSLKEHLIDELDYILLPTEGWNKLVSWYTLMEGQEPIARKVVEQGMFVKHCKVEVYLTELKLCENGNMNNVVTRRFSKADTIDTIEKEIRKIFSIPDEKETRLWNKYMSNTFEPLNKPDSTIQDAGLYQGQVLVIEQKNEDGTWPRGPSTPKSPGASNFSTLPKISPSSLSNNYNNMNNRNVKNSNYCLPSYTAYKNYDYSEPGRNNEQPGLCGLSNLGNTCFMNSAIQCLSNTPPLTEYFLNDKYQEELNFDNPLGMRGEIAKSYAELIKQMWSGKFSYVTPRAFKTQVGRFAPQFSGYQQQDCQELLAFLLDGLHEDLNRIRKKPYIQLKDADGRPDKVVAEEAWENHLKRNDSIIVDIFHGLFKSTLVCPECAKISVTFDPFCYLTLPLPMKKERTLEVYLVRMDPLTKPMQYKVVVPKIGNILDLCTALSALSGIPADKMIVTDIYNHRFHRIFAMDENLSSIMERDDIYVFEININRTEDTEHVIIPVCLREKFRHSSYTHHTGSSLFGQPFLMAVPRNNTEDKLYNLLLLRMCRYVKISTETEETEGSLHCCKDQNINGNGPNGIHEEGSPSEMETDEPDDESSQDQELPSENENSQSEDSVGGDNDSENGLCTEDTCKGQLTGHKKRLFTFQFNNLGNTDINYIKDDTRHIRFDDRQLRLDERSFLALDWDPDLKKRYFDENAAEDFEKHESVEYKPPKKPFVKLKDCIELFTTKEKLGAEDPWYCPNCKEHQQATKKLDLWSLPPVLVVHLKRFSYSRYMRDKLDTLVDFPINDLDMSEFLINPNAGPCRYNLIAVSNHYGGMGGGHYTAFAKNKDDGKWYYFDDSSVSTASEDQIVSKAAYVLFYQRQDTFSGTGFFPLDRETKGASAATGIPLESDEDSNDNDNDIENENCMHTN
# How it was run: as §1
# USP16 = USP16 (UniProt Q9Y5T5)
# Chain of USP16 (Q9Y5T5 whole entry, looked up): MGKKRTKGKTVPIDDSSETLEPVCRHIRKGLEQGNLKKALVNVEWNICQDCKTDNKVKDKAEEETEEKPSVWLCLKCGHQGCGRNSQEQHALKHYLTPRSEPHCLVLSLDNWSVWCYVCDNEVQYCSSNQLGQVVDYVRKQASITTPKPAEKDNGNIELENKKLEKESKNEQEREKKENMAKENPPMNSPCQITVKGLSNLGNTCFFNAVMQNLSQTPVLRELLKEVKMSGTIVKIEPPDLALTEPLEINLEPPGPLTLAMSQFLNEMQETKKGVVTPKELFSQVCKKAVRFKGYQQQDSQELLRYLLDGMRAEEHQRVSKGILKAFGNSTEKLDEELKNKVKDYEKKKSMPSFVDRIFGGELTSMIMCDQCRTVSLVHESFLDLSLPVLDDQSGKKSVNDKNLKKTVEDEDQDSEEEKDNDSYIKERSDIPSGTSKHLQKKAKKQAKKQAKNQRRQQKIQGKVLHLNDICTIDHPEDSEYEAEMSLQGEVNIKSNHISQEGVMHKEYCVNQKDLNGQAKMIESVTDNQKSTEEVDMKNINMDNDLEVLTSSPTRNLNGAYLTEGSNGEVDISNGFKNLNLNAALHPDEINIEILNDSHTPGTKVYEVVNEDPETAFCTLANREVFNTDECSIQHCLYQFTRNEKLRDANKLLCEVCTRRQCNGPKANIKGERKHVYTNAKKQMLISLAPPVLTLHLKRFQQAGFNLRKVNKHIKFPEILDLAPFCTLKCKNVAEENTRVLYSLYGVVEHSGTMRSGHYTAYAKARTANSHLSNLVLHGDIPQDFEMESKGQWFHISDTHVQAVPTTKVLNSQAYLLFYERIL
# How it was run: as §1
smiles,measurement,setting,value
Cc1cccnc1NC(=O)C1CCN(C(=O)CCl)CC1.Cl,log2 ratio of Biotin-Ahx-Ub-VS probe labelling,OTUD6B,-0.127
same,log2 ratio of Biotin-Ahx-Ub-VS probe labelling,OTUD7B,-0.284
same,log2 ratio of Biotin-Ahx-Ub-VS probe labelling,PRPF8,-0.0508
same,log2 ratio of Biotin-Ahx-Ub-VS probe labelling,PSMD7,-0.189
same,log2 ratio of Biotin-Ahx-Ub-VS probe labelling,UCHL1,-1.33 (active)
same,log2 ratio of Biotin-Ahx-Ub-VS probe labelling,UCHL3,0.088
same,log2 ratio of Biotin-Ahx-Ub-VS probe labelling,UCHL5,-0.328
same,log2 ratio of Biotin-Ahx-Ub-VS probe labelling,USP10,-0.146
same,log2 ratio of Biotin-Ahx-Ub-VS probe labelling,USP15,-0.24
same,log2 ratio of Biotin-Ahx-Ub-VS probe labelling,USP16,0.018

# From the supplement of paper PMC11732987, “Enantioselective OTUD7B fragment discovery through chemoproteomics screening and high-throughput optimisation” (Communications Chemistry, 2025)
